A number with no mark means an inactive call. Calls of active or inactive are those of the source. Unless noted, calls follow the shape of the dose curve; as a rule, active = well fitted curve in the direction sought with a large enough effect in the repeat runs; inconclusive = weak or mixed curves; inactive = no such curve, though single readings can be large; an effect the other way counts as inactive or inconclusive.

Here are results for seven compounds from PubChem BioAssay (Tox21).

Test [1] can be described thus: qHTS assay for small molecule agonists of the p53 signaling pathway (AID 651631; calls by dose curve; also: nearly all actives have a fitted effect of over 15% in size). Summed up:
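HCT-116 cells carrying a stable p53 response element–beta-lactamase reporter were plated, rested 5 h at 37 °C, then exposed to compound in DMSO for 16 h at 37 °C; reporter activity was read as FRET substrate fluorescence after 2 h at room temperature.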

Test [2] is described as follows: qHTS assay for small molecules that induce genotoxicity in human embryonic kidney cells expressing luciferase-tagged ATAD5 (AID 651632). Also: nearly all actives have a fitted effect of over 15% in size. Summed up: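 ATAD5-luc HEK293T, 2,000 cells/well; cpd or DMSO pin-transferred; 16 hr, 37C/5% CO2; Amplite 30 min RT; luminescence.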
Background: Quantitative high-throughput screening tests each substance at several concentrations.

Test [3] is described as follows: qHTS assay for small molecule agonists of the p53 signaling pathway - cell viability (AID 651633; calls by dose curve; also: nearly all actives have a fitted effect of over 30% in size). A digest of the protocol: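 Viability counter-read: CellTiter-Glo luminescence (30 min, room temperature) in the same p53RE-bla plates. These plates had been exposed to compounds for 16 h at 37 C.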
Test [4] can be described thus: qHTS assay for small molecules that induce genotoxicity in human embryonic kidney cells expressing luciferase-tagged ATAD5 - cell viability (AID 651634; calls by dose curve; also: nearly all actives have a fitted effect of over 25% in size). Summed up:
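Fluorescence from CellTiter-Fluor, reporting protease activity within live cells, served as the viability read-out. HEK293T cells carrying luciferase-tagged ATAD5 had been treated with compound for 15.5 hr at 37C.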

Test [5] is described as follows: qHTS assay for small molecule disruptors of the mitochondrial membrane potential - cell viability (AID 720634; calls by dose curve;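 also: human HepG2 liver cancer cells; nearly all actives have a fitted effect of over 20% in size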). Summed up:
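Cells: HepG2, 2,000/well, attached overnight. Compound 1 hr, 37 C/5% CO2. +m-MPI dye, +CellTiter-Glo 30 min RT. Readout: luminescence (ATP).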

Test [6] is described as follows: qHTS assay for small molecule disruptors of the mitochondrial membrane potential (AID 720635). Summed up: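 Mitochondrial membrane potential tracked with Mito-MPS dye, red aggregates (ex 540/em 590 nm) against green monomers (ex 490/em 535 nm). Compound treatment 1 hr at 37C, dye 30 min in HepG2.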
Test [7] can be described thus: qHTS assay to test for compound auto fluorescence at 590 nm (red) in HepG2 cells (AID 720674). Summed up:
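We screened compounds on adherent HepG2 cells, incubating them for an hour at 37 C in 5% CO2 before reading emission at 590 nm under 540 nm excitation; values reflect equivalence to Rose Bengal sodium fluorescence.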

The nature of test [8]: qHTS assay to test for compound auto fluorescence at 535 nm (green) in HepG2 cells (AID 720675).
A short description of test [9]: qHTS assay to test for compound auto fluorescence at 460 nm (blue) in HEK293 cells (AID 720678). A digest of the protocol:
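Cells were seeded and left to adhere for 4-5 hr at 37C. Compounds were then pin-transferred. After an overnight incubation at 37C under 5% CO2, intrinsic fluorescence at 405/460 nm was measured and referenced to triamterene.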

Test [10] is described as follows: qHTS assay to test for compound auto fluorescence at 590 nm (red) in HEK293 cells (AID 720679). A digest of the protocol: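 Each well held 2,000 HEK293 cells in medium containing 10% dialyzed FBS. Following 4-5 hr attachment at 37C, 23 nL test compound or DMSO was added; plates sat overnight, and red fluorescence (540/590nm) was recorded.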
Test [11] in a line: qHTS assay to test for compound auto fluorescence at 535 nm (green) in HEK293 cells (AID 720680).
The nature of test [12]: qHTS assay to test for compound auto fluorescence at 460 nm (blue) in HEK293 cell free culture (AID 720681). Summed up: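 Blue fluorescence (Ex 405/Em 460 nm, triamterene-equivalent) was read immediately after pin transfer of compound or DMSO into medium (DMEM, 10% FBS) without cells.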
Test [13] in a line: qHTS assay to test for compound auto fluorescence at 535 nm (green) in HEK293 cell free culture (AID 720682). Summed up: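 Read-out: 485/535 nm fluorescence intensity, calibrated against fluorescein. Medium only (DMEM + 10% FBS, no cells); test compound or DMSO vehicle added by pintool before plate reading.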
Test [14] is described as follows: qHTS assay to test for compound auto fluorescence at 590 nm (red) in HEK293 cell free culture (AID 720683). A digest of the protocol:
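Red-channel autofluorescence of compounds in culture medium (DMEM, 10% FBS), no cells, measured at 540/590 nm. Rose Bengal sodium is the reference fluorophore for equivalence.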

A short description of test [15]: qHTS assay to test for compound auto fluorescence at 590 nm (red) in HepG2 cell free culture (AID 720684). A digest of the protocol:
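Plate contents were MEM with 10% FBS plus test compound or DMSO, no cells. Fluorescence was recorded with 540 nm excitation and 590 nm emission.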

Test [16] can be described thus: qHTS assay to test for compound auto fluorescence at 460 nm (blue) in HepG2 cell free culture (AID 720685). Summed up:
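Compound (23 nL) or DMSO pinned into cell-free MEM with 10% FBS; blue fluorescence read at 405/460 nm excitation/emission, expressed as auto-fluorescence equivalency to triamterene.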

Test [17] in a line: qHTS assay to test for compound auto fluorescence at 535 nm (green) in HepG2 cell free culture (AID 720686).
Test [18] can be described thus: qHTS assay to test for compound auto fluorescence at 460 nm (blue) in HepG2 cells (AID 720687). A digest of the protocol: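 Blue-channel autofluorescence (Ex/Em 405/460 nm, triamterene-equivalent) was measured after 1 hr compound exposure at 37 C, 5% CO2. Cells were HepG2, plated overnight at 37 C in MEM plus 10% FBS.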
Test [19] addresses Glucocorticoid receptor (Homo sapiens) (UniProt P04150). Description: qHTS assay to identify small molecule agonists of the glucocorticoid receptor (GR) signaling pathway (AID 720691; active = well fitted activation curve with a large enough effect in the signal ratio in the repeat runs, not every such curve was filed as active; inconclusive = weak or mixed curves, or effect the other way; inactive = no such curve, though single readings can be large or run the other way; the % refers to the signal ratio; also: potency is read from the fitted curve at half-maximal effect). To be noted: GR-bla HeLa, beta-lactamase reporter ratio, 18 h; activation: at 62.4 µM (top of the series) unless noted. Summed up:
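Fluorescence intensity from LiveBLAzer B/G FRET substrate (2 h, room temperature) reports beta-lactamase expression driven by the glucocorticoid response element in GR-bla HeLa cells after 18 h compound exposure at 37 C.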

Test [20] shares this target. Description: qHTS assay to identify small molecule antagonists of the glucocorticoid receptor (GR) signaling pathway (AID 720692; active = well fitted inhibition curve with a large enough effect in the signal ratio in the repeat runs, not every such curve was filed as active; inconclusive = weak or mixed curves, or effect the other way; inactive = no such curve, though single readings can be large or run the other way; the % refers to the signal ratio). Summed up:
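HeLa GR-bla cells; cmpd + dex 5 nM final, 18 h 37 C; LiveBLAzer B/G FRET substrate 2 h RT; fluorescence intensity read. Antagonist mode, qHTS.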
% is scaled to controls: 0 for no effect and ±100 for the full control effect.

Glucocorticoid receptor (Homo sapiens), sequence (P04150 whole entry, looked up): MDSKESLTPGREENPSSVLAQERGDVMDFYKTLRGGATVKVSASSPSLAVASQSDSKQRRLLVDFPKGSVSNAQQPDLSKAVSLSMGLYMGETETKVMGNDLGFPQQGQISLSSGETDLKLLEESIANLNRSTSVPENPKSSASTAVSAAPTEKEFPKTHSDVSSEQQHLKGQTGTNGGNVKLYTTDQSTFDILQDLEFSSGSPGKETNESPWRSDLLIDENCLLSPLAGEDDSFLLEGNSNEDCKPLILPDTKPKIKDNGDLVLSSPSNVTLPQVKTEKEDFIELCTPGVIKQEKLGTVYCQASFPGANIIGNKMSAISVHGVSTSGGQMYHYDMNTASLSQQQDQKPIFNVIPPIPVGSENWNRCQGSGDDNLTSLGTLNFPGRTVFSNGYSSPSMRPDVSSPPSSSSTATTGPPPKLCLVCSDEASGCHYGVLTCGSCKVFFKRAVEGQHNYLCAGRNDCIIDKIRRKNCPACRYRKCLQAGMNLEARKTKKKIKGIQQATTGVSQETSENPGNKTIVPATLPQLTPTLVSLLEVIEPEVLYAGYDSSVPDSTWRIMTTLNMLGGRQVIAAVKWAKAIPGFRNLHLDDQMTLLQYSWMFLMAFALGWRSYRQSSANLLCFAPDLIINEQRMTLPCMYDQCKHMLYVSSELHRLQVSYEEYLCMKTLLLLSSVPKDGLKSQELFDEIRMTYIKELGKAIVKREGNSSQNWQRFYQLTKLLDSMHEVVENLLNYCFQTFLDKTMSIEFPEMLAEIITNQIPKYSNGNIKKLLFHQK

Consider `Cc1ncc(CO)c(C=O)c1O`, for which the Potency entry in test [1], in test [2], in test [3], in test [4], in test [5] and in test [6] was “inactive” throughout. For the same compound, the Potency entry in [7], in test [8], in [10], in [14], in test [15] and in test [17] was “inactive” throughout. Also, the Potency result in test [19] and in test [20] was “inactive” each time. Moreover, the result in test [9], in test [11], in [12], in test [13], in test [16] and in [18] was inactive.

In the case of `C/C=C/C(=O)CC`, the activation is -0.927% [at 18 µM] in test [1], 0.488% [at 17.9 µM] in [2] and -3.49% [at 15 µM] in [19]. For the same compound, the results for the activity change, negative = cytotoxicity in test [3] and in test [5] were -24.4% [at 17.9 µM] and 4.97% [at 17.9 µM], respectively. Moreover, the activity, negative = cytotoxicity in test [4] was -7.15% [at 17.9 µM]. The ratio activity, negative = MMP loss in test [6] was 2.87% [at 17.9 µM]. For the same compound, the fluorescence, relative to Rose Bengal in test [7] is -0.234% [at 18.6 µM]. In addition, in [8], the fluorescence, % of fluorescein control was 0.0122% [at 18.6 µM]. Further, in test [9], the fluorescence, % of triamterene was -0.166% [at 18.6 µM]. Further, the fluorescence, % of fluorescein in [11] is 0.0426% [at 18.6 µM]. For the same compound, the fluorescence, % of fluorescent control in test [12] was 0.0584% [at 18.6 µM]; in test [14], -0.144% [at 18.6 µM]; in test [16], -0.0097% [at 18.6 µM]; in [18] it was -0.0002% [at 18.6 µM]. Moreover, the activity change in test [13] is 0.0169% [at 18.6 µM]. In test [15], the fluorescence, % of Rose Bengal is 0.0791% [at 18.6 µM]. The Potency result in test [20] is “inactive”.

`NCc1ccccc1Sc1ccccc1CO`: the Potency result in test [1], in [2], in [3], in test [4], in test [5] and in [6] was “inactive” throughout. For the same compound, the Potency result in test [7], in test [8], in test [10], in [15] and in test [17] was “inactive” each time. Also, the call in [9], in [11], in test [12], in [13], in test [16] and in test [18] was inactive.

With `O=CC1CC=CCC1` (configuration not stated), the Potency entry in test [1], in test [2], in test [3], in test [4], in test [5] and in test [6] was “inactive” each time. Further, the Potency result in test [8], in [10], in test [14], in test [15] and in test [17] was “inactive” in each case. Besides, the compound was classed as inactive in test [9], in [11], in test [12], in test [13], in test [16] and in [18].

As to `CCCCC/C=C\C/C=C\CCCCCCCC(=O)NC(C)c1ccccc1` (configuration not stated), the Potency result in [1], in [2], in test [3], in test [4], in [5] and in test [6] was “inactive” each time. The Potency result in [7], in test [8], in test [10], in test [14], in [15] and in test [17] was “inactive” throughout. For the same compound, in test [19], the Potency result was “inactive”. Besides, the compound was classed as inactive in test [9], in test [11], in [12], in [13], in test [16] and in test [18].

Regarding `CCCCC`, the Potency entry in test [1], in [2], in test [3], in [4], in [5] and in test [7] was “inactive” throughout. The Potency result in [8], in test [14], in test [15], in test [17], in [19] and in test [20] was “inactive” throughout. The result in [9], in [11], in [12], in test [13], in [16] and in test [18] was inactive.

Turning to `CCCCC(=O)OCC(=O)[C@H]1[C@H](C)C[C@H]2[C@@H]3C[C@H](F)C4=CC(=O)C=C[C@]4(C)[C@@]3(F)[C@@H](O)C[C@@]21C`, the Potency entry in test [1], in test [2], in test [3], in [4], in test [5] and in [7] was “inactive” throughout. Moreover, the Potency entry in [8], in [10], in test [14], in [15] and in test [17] was “inactive” in each case. Further, the compound was classed as inactive in test [9], in test [11], in [12], in [13], in test [16] and in [18]. Also, the Potency in test [19] was 7.6 nM [inconclusive] (active).
